{"source": "PubChem BioAssay AID778", "about": "(Sanford-Burnham Center for Chemical Genomics, 2007)", "note": "Hit rate of the full screen: of about 96,000 compounds, about 20,000 (21%) were called active.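 Rule for the calls: active = CYP2C19 inhibition above a set limit at 5 µM in the primary screen (cut at about 50% in these data); inactive = the rest.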 A selection follows.", "data": [{"molecular_target": "Cytochrome P450 2C19 (Homo sapiens) (UniProt P33261)", "sequence (P33261 whole entry, looked up)": "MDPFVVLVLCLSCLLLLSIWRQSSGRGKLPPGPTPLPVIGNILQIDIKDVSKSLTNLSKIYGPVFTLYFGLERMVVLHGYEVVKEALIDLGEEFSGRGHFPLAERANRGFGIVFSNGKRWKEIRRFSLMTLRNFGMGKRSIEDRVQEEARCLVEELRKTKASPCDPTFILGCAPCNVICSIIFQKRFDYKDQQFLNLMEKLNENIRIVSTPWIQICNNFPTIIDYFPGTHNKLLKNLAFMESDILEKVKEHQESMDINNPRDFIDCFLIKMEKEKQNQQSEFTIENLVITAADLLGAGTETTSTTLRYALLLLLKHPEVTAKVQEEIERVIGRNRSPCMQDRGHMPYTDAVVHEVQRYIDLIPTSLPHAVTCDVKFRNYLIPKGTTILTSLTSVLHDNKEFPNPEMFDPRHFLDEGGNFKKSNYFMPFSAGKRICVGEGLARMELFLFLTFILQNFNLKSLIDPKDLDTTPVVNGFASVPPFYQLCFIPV", "assay": "blockers of cytochrome P450 2C19 activity – biochemical, luminescence, ADME assay, primary screen (AID 778);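 note: plate controls were negative control wells for no effect and 2.5 mM tranylcypromine positive control for full effect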", "conditions": "CYP2C19 Supersomes, luciferin-H EGE luminescence, 30 min; at 5 µM; active compounds read high", "values": [{"smiles": "CC(C)c1ccc(O)c(CN2CCN(c3ccccc3)CC2)c1", "inhibition": "19.8% (inactive)"}, {"smiles": "CC(=O)Nc1ccccc1C(=O)OCC(=O)c1cccc2ccccc12", "inhibition": "51.1% (active)"}, {"smiles": "O=c1c2ccccc2nc(-c2ccc(Cl)cc2Cl)n1-c1ccncc1", "inhibition": "76.4% (active)"}, {"smiles": "CCOC(=O)C(O)(c1ccc(N)c(OC)c1)C(F)(F)F", "note": "(stereo not drawn)", "inhibition": "20.4% (inactive)"}, {"smiles": "N#Cc1ccc(Cn2cc(C(=O)c3ccco3)c3ccccc32)cc1", "inhibition": "9.2% (inactive)"}, {"smiles": "O=C(COc1ccc2ccccc2c1)N1CCN(Cc2ccncc2)CC1", "inhibition": "90.1% (active)"}, {"smiles": "Nc1ccc(C(=O)N/N=C2/CN3CCC2CC3)cc1", "inhibition": "15.9% (inactive)"}, {"smiles": "Cn1c(O)c(C=Nc2ccc3c(c2)CCC3)c(=O)n(C)c1=O", "inhibition": "31.3% (inactive)"}, {"smiles": "CCN1c2nc3c(C)cccn3c(=O)c2CC2(C(=O)N(C)C(=O)N(C)C2=O)C1C", "note": "(stereo not drawn)", "inhibition": "-11.5% (inactive)"}, {"smiles": "Cc1cc(N2C(=O)C3CCCN3C2c2ccc(Cl)c(Cl)c2)no1", "note": "(stereo not drawn)", "inhibition": "11.9% (inactive)"}, {"smiles": "COc1ccccc1N1CCN(C(CNC(=O)Oc2ccccc2)c2cccnc2)CC1", "note": "(stereo not drawn)", "inhibition": "39.7% (inactive)"}, {"smiles": "CC(=NC1CCN(Cc2ccccc2)CC1)c1c(O)n(C)c(=O)n(C)c1=O", "inhibition": "8.1% (inactive)"}, {"smiles": "Cn1c(C(=O)N2CCC(C(=O)N3CCC4(CC3)OCCO4)CC2)cc2sccc21", "inhibition": "7.5% (inactive)"}, {"smiles": "CCCCn1c(O)c(C(CC)=NCc2ccco2)c(=O)[nH]c1=O", "inhibition": "29.9% (inactive)"}, {"smiles": "CCN(CC)C(=O)c1ccc(NC(=O)c2cc(-n3cnnc3)ccc2Cl)cc1", "inhibition": "11.1% (inactive)"}, {"smiles": "CCOP(=S)(OCC)SCOC(=O)NCC(=O)OC", "inhibition": "95.6% (active)"}, {"smiles": "COc1ccc(S(=O)(=O)NCc2ccc(C(=O)N3CCC4(CC3)OCCO4)cc2)cc1", "inhibition": "-0.4% (inactive)"}, {"smiles": "CC(=O)c1c(O)n(C2CCCCCC2)c(=O)[nH]c1=O", "inhibition": "27% (inactive)"}, {"smiles": "CCC(=O)CC(c1ccc([N+](=O)[O-])cc1)c1c(O)c2ccccc2oc1=O", "note": "(stereo not drawn)", "inhibition": "1.3% (inactive)"}, {"smiles": "Cc1ccc(N(C)C(=O)Oc2cccc3ccc(C)nc23)cc1", "inhibition": "55.4% (active)"}, {"smiles": "CC(=C1C(=O)c2ccccc2C1=O)N1CCN(CCN=Cc2c(O)n(C)c(=O)n(C)c2=O)CC1", "inhibition": "24.7% (inactive)"}, {"smiles": "CCOc1ccc(CN(CCCl)CCCl)cc1C(=O)OC", "inhibition": "63.9% (active)"}, {"smiles": "Fc1cccc(F)c1CN1CCN(Cc2c(F)cccc2F)CC1", "inhibition": "94.4% (active)"}, {"smiles": "CCOc1ccc(C2SCC(=O)Nc3c2c(C)nn3C2CCOC(C)(C)C2)cc1", "note": "(stereo not drawn)", "inhibition": "7% (inactive)"}, {"smiles": "CSC1=NP(=S)(SC)N(C)c2nc3n(c21)CCC3", "note": "(stereo not drawn)", "inhibition": "8.2% (inactive)"}, {"smiles": "CCOC(=O)C(O)(c1ccc(NC(=O)c2ccco2)c(OC)c1)C(F)(F)F", "note": "(stereo not drawn)", "inhibition": "25.1% (inactive)"}, {"smiles": "C[N+]12CN3CN(CN(C3)C1)C2", "inhibition": "-6.5% (inactive)"}, {"smiles": "O=C(CN1CCCCC1)Nc1ccc(Br)cc1C(=O)c1ccccc1Cl", "inhibition": "10.3% (inactive)"}]}]}
